Results reported in PubChem BioAssay (NCATS).
Several values for one entry are separate records, joined by “and”; a condition that tells them apart may be missing. Identical values can stand only once. Inconclusive results are not listed. More than one record can exist for a structure, and the calls need not agree. Activity calls are given as the source filed them. The call rests on the fitted dose curve; in most records, active means well fitted curve in the direction sought with a large enough effect; inconclusive means small, poorly fitted or top-dose-only effect, or another doubt; inactive means no such curve, though single readings can be large; an effect the other way counts as inactive or inconclusive.

What was measured:
[1] = test system: CRL-7250; assay: Cytotoxic Profiling of Annotated Libraries Using Quantitative High-Throughput Screening (AID 1296008); details: Five cell lines viability, CellTiter-Glo ATP luminescence, 48-72 h; max response: stronger effect = lower value; further: nearly all actives have a fitted effect of over 60% in size; further: potency means the concentration at half of the fitted maximal effect; on max response: on the % scale 0 is the no-effect control and ±100 the full control effect
Procedure, shortened: (§1)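 Cells exposed to compounds for 48 or 72 hr at 37 degrees Celsius. Viability read as ATP-coupled luminescence with CellTiter-Glo after 10 min at room temperature.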

[2] = test system: HEK293; assay: as above; details: Five cell lines viability, CellTiter-Glo ATP luminescence, 48-72 h; max response: stronger effect = lower value
Procedure, shortened: as §1

[3] = test system: HaCat; assay: as above; details: Five cell lines viability, CellTiter-Glo ATP luminescence, 48-72 h; max response: stronger effect = lower value
Procedure, shortened: as §1

[4] = test system: KB-3-1; assay: as above; details: Five cell lines viability, CellTiter-Glo ATP luminescence, 48-72 h; max response: stronger effect = lower value
Procedure, shortened: as §1

[5] = test system: NIH3T3; assay: as above; details: Five cell lines viability, CellTiter-Glo ATP luminescence, 48-72 h; max response: stronger effect = lower value
Procedure, shortened: as §1

[6] = test system: CRL-7250; assay: qHTS assay to identify novel small-molecules to repurpose for Merkel cell carcinoma treatment (AID 1296009); details: MCC and control cell lines, CellTiter-Glo viability, 72 h; series mostly up to 44.8 µM; further: nearly all actives have a fitted effect of over 60% in size; further: potency means the concentration at half of the fitted maximal effect
Procedure, shortened: (§2)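 Dose-response viability screen; 72 hr exposure at 37 degree celsius; CellTiter-Glo added, 10 min room temperature, luminescence read; RLUs scaled between no-cell and DMSO wells.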

[7] = test system: HACAT; assay: as above; details: MCC and control cell lines, CellTiter-Glo viability, 72 h; at 44.8 µM (top of the series) unless noted
Procedure, shortened: as §2

[8] = test system: HEK293T; assay: as above; details: MCC and control cell lines, CellTiter-Glo viability, 72 h; at 44.8 µM (top of the series)
Procedure, shortened: as §2

[9] = test system: MCC-13; assay: as above; details: MCC and control cell lines, CellTiter-Glo viability, 72 h; series mostly up to 46 µM
Procedure, shortened: as §2

[10] = test system: MCC-26; assay: as above; details: MCC and control cell lines, CellTiter-Glo viability, 72 h; series mostly up to 46 µM
Procedure, shortened: as §2

[11] = test system: MKL-1; assay: as above; details: MCC and control cell lines, CellTiter-Glo viability, 72 h; series mostly up to 46 µM
Procedure, shortened: as §2

[12] = test system: MKL-2; assay: as above; details: MCC and control cell lines, CellTiter-Glo viability, 72 h; series mostly up to 46 µM
Procedure, shortened: as §2

[13] = test system: UISO; assay: as above; details: MCC and control cell lines, CellTiter-Glo viability, 72 h; series mostly up to 46 µM
Procedure, shortened: as §2

[14] = test system: WaGa; assay: as above; details: MCC and control cell lines, CellTiter-Glo viability, 72 h; series mostly up to 46 µM
Procedure, shortened: as §2

[15] = test system: C33A; assay: Primary qHTS to identify gynecologic anti-cancer compounds using libraries of approved drugs and bioactive compounds (AID 1345084); details: Gynecologic cancer cell panel viability, ATPlite luminescence, 48 h; series mostly up to 57.5 µM; further: on the % scale 0 is the no-effect control and ±100 the full control effect; nearly all actives have a fitted effect of over 55% in size
Procedure, shortened: (§3)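 ATP-based viability (ATPlite), 1,000 cells/well, 16 h pre-incubation, 48 h compound at 37 C, 5% CO2, 15 min RT before read.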

[16] = test system: CAOV3; assay: as above; details: Gynecologic cancer cell panel viability, ATPlite luminescence, 48 h; series mostly up to 57.5 µM
Procedure, shortened: as §3

[17] = test system: CASKI; assay: as above; details: Gynecologic cancer cell panel viability, ATPlite luminescence, 48 h; series mostly up to 57.5 µM
Procedure, shortened: as §3

[18] = test system: TAB165; assay: qHTS profiling for inhibitors of Plasmodium falciparum proliferation (AID 504749); further: nearly all actives have a fitted effect of over 60% in size; further: potency means the concentration at half of the fitted maximal effect; details: P. falciparum in erythrocytes, SYBR Green DNA, 72 h; series mostly up to 28.7 µM
Procedure, shortened: (§4)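 Each compound contacts P. falciparum-infected red blood cells for 72 h at 37 C; lysis buffer (Tris, EDTA, saponin, Triton X, SYBR Green I) is added and fluorescence measured next morning; values normalized to controls.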

[19] = test system: NIH3T3; assay: qHTS assay to identify novel small-molecules to repurpose for Merkel cell carcinoma treatment (AID 1296009); details: MCC and control cell lines, CellTiter-Glo viability, 72 h; at 44.8 µM (top of the series) unless noted; further: nearly all actives have a fitted effect of over 60% in size; further: potency means the concentration at half of the fitted maximal effect
Procedure, shortened: as §2

[20] = test system: W2; assay: qHTS profiling for inhibitors of Plasmodium falciparum proliferation (AID 504749); further: nearly all actives have a fitted effect of over 60% in size; further: potency means the concentration at half of the fitted maximal effect; details: P. falciparum in erythrocytes, SYBR Green DNA, 72 h; series mostly up to 28.7 µM
Procedure, shortened: as §4

O=C(O)C(=O)c1cn(Cc2ccccc2)c2ccc(-c3ccc(OC(F)(F)F)cc3)cc12
inactive: max response [1] -5.5% | outcome [1] | max response [2] 3.18% | outcome [2] | max response [3] -0.483% | outcome [3] | outcome [4] | max response [5] -16.9% and 4.93% | outcome [6] | outcome [7] | outcome [8] | Potency [9] | Potency [10] | Potency [11] | Potency [12] | Potency [13] | Potency [14] | Potency [15] | Potency [16] | Potency [17]

CN(C)[C@@H]1C(=O)C(C(N)=O)=C(O)[C@@]2(O)C(=O)C3=C(O)c4c(O)cccc4[C@@](C)(O)[C@H]3C[C@@H]12
inactive: max response [1] -3.81% | outcome [1] | max response [3] -13.2% and 4.81% | max response [4] -1.95% and 4.68% | max response [5] -3.21% and -4.63% | outcome [6] | Potency [9] | Potency [11] | Potency [12] | Potency [13] | Potency [14] | Potency [15] | Potency [16] | Potency [17]

O=P1(NCCCl)OCCCN1CCCl (stereo not drawn)
inactive: Potency [18] | max response [1] -12.2% | max response [2] 3.55% | outcome [3] | max response [4] 0.482% and 4.18% | max response [5] -11.2% and -20.7% | outcome [7] | Potency [9] | Potency [10] | Potency [11] | Potency [12] | Potency [13] | Potency [14] | Potency [15] | Potency [16] | Potency [17]

CC(C)=CC1C(C(=O)OCc2cccc(Oc3ccccc3)c2)C1(C)C (stereo not drawn)
inactive: Potency [18] | outcome [1] | outcome [2] | max response [3] 2.03% | max response [4] 3.42% | outcome [5] | outcome [6] | outcome [8] | Potency [9] | Potency [11] | Potency [12] | outcome [19] | Potency [13] | Potency [14] | Potency [15] | Potency [16] | Potency [17]

Oc1ccc(Cl)cc1Cc1ccccc1
active: Potency [18] 6.31 µM | Potency [20] 4.78 µM | Potency [2] 19.5 µM | Potency [12] 21.9 µM | Potency [13] 34.7 µM
inactive: max response [1] -21.4% | max response [2] -23% | max response [3] -19.2% | max response [4] -1.59% and -11.5% | max response [5] -10.2% | Potency [9] | Potency [11] | Potency [15] | Potency [16] | Potency [17]

CC(=O)[C@H]1CC[C@H]2[C@@H]3CC[C@H]4C[C@](C)(O)CC[C@]4(C)[C@H]3CC[C@]12C
inactive: Potency [18] | outcome [1] | outcome [2] | outcome [3] | max response [4] -8.61% | outcome [5] | outcome [6] | outcome [7] | outcome [8] | Potency [9] | Potency [10] | Potency [11] | Potency [12] | outcome [19] | Potency [13] | Potency [14] | Potency [15] | Potency [16] | Potency [17]

CC[C@@H](CO)NC(=O)[C@@H]1C=C2c3cccc4c3c(cn4C)C[C@H]2N(C)C1
inactive: max response [1] 4.07% | max response [2] -25.3% | outcome [3] | max response [4] -9.77% | max response [5] 2.49% | outcome [7] | Potency [9] | Potency [10] | Potency [15] | Potency [16] | Potency [17]
active: Potency [11] 21.1 µM

C#CCOC(C(=O)OCCN(C)C)(c1ccccc1)c1ccccc1
inactive: Potency [18] | max response [1] -6.32% | max response [2] -8.54% | outcome [3] | max response [4] -0.159% | outcome [5] | outcome [7] | Potency [9] | Potency [11] | Potency [12] | outcome [19] | Potency [13] | Potency [14] | Potency [15] | Potency [16] | Potency [17]

CC(C)(C)CC(C)(C)c1ccc(O)cc1
active: Potency [1] 38.6 µM | Potency [2] 19.3 µM | Potency [12] 24.3 µM | Potency [14] 34.4 µM
inactive: Potency [18] | max response [1] -2.09% | max response [3] -11.5% | max response [4] 33.4% and 13.2% | outcome [5] | Potency [9] | outcome [19] | Potency [13] | Potency [15] | Potency [16] | Potency [17]

Nc1ccncc1
inactive: Potency [18] | Potency [20] | max response [1] 4.16% | max response [2] -0.798% | outcome [3] | max response [4] 14.9% | max response [5] 2.18% | outcome [7] | Potency [9] | Potency [10] | Potency [11] | Potency [12] | Potency [13] | Potency [14] | Potency [15] | Potency [16] | Potency [17]

N[C@@H]1C[C@H]1c1ccccc1
inactive: max response [1] -2.94% | max response [2] -4.85% | outcome [3] | max response [4] -0.335% | max response [5] 3.17% | outcome [7] | Potency [9] | Potency [10] | Potency [11] | Potency [12] | Potency [13] | Potency [14] | Potency [15] | Potency [16]

CCC(C(N)=O)N1CCCC1=O (stereo not drawn)
inactive: Potency [18] | max response [1] -0.833% | max response [2] -1.93% | outcome [3] | max response [4] -5.57% | outcome [5] | outcome [7] | Potency [9] | Potency [10] | Potency [11] | Potency [12] | outcome [19] | Potency [13] | Potency [14] | Potency [15] | Potency [16] | Potency [17]

CC(CCc1ccccc1)NC(C)C(O)c1ccc(O)cc1 (stereo not drawn)
inactive: max response [1] -12.9% | max response [2] -17.5% | outcome [3] | max response [4] -11.3% | max response [5] -21.3% | outcome [7] | Potency [9] | Potency [10] | Potency [11] | Potency [12] | Potency [13] | Potency [14] | Potency [15] | Potency [16] | Potency [17]
active: Potency [20] 4.26 µM
